# Screening data deposited in PubChem by National Center for Advancing Translational Sciences (NCATS).
# SMN2 splice enh: qHTS Assay for Enhancers of SMN2 Splice Variant Expression; HEK293 SMN2-luciferase splicing reporter, luminescence, 30-36 h; Potency, µM (highest dose often 46.1 µM), inactives show top-dose activity change, positive = activation, actives largely listed as activators; 210,000 tested, 2.8% active; note: % of control where 0% means no effect; nearly all actives have a fitted effect of over 55% in size
#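 HEK293 cells carry an SMN2 minigene-luciferase reporter in which exon 7 inclusion puts luciferase in frame. Cells were seeded at 2000 cells/well, attached for 10-12 hours, then exposed to compounds for 30-36 hours at 37C before ONE-Glo luminescence.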
# FLuc modulator: qHTS profiling assay for firefly luciferase inhibitor/activator using purifed enzyme and Km concentrations of substrates (counterscreen for miR-21 project); 360,000 tested, 6.9% active; purified FLuc, Km substrates, luminescence inhibition; Potency, µM (doses to about 57.5 µM), inactives show top-dose activity change, negative = inhibition, actives largely listed as inhibitors; Luciferin 4-monooxygenase (Photinus pyralis), P08659;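 note: plate controls were vehicle for no effect and reference inhibitor for full effect; nearly all actives have a fitted effect of over 55% in size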
# Target sequence (P08659 whole entry, looked up): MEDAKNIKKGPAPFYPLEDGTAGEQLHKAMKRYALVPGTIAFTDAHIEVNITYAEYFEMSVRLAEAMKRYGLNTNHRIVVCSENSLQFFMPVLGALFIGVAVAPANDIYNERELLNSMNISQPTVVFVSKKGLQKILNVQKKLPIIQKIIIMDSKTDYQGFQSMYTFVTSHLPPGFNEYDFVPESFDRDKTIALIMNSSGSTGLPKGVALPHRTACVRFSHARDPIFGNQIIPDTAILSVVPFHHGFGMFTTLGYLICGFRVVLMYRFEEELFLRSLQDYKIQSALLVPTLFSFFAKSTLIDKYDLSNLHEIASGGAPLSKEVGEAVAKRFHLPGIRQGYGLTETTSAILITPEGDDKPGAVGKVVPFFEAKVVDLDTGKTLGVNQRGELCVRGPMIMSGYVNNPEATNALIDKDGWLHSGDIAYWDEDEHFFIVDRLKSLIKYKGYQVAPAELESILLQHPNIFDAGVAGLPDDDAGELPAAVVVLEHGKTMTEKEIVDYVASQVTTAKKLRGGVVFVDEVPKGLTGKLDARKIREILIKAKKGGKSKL
#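 Purified P. pyralis luciferase, 10 nM final, with Km-level 10 uM D-luciferin and 10 uM ATP in 50 mM Tris acetate pH 7.5, 10 mM Mg acetate, 0.01% Tween-20, 0.05% BSA; 6-point qHTS titration about 60 µM downward; luminescence read.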
# Rab9 promoter act: qHTS Assay for Rab9 Promoter Activators. Huh7 Rab9 promoter-luciferase reporter, luminescence, 24 h. Potency, µM (top dose mostly 9.22 µM), for the others: top-dose activation, negative = inhibition, actives largely listed as activators. 320,000 tested, 2.8% active. AID 485297, 2010; note: % of control where 0% means no effect; nearly all actives have a fitted effect of over 60% in size
#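 Stable Rab9-luc Huh7, 1500 cells/well, 2 h settle; cmpd in DMSO, 24 h, 37 °C/5% CO2; luciferase reagent 10 min RT; luminescence.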
# NPC1 promoter act: qHTS Assay for NPC1 Promoter Activators | Huh7 NPC1 promoter luciferase reporter, 24 h | Potency, µM (doses to about 9.22 µM), inactives show at the top dose activation, usual class: activators | 320,000 tested, 2.4% active | AID 485313, 2010; note: % of control where 0% means no effect; nearly all actives have a fitted effect of over 60% in size
#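 Quantitative HTS used a cell-based reporter: Huh7 cells stably bearing the NPC1 promoter upstream of luciferase were treated with compounds for 24 h, and promoter activation was read as luminescence.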
# ELG1 DNA repair: qHTS screen for small molecules that inhibit ELG1-dependent DNA repair in human embryonic kidney (HEK293T) cells expressing luciferase-tagged ELG1; Potency, µM (top dose mostly 46.1 µM), for inactives: at the top dose activity change, negative = inhibition, usual class: inhibitors; HEK293T ELG1-luciferase reporter, luminescence, 16 h; DNA damage induced by 5-fluorouridine; AID 504467, 2011; 330,000 tested, 2.3% active; note: % is set by controls: 0 for no effect and ±100 for the full control effect; nearly all actives have a fitted effect of over 55% in size
#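 Luminescence from the luciferase reporter, measured 30 min after ONE-Glo reagent at room temperature, was the read-out. Beforehand, 2,000 cells per well were exposed for 16 hr at 37 °C to 5-fluorouridine together with compound or vehicle.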
# ELG1 genotoxic: qHTS screen for small molecules that induce genotoxicity in human embryonic kidney (HEK293T) cells expressing luciferase-tagged ELG1 | HEK293T ELG1-luciferase reporter, luminescence, 16 h | Potency, µM (highest dose often 46 µM), for inactives: at the highest dose activity change, positive = activation, hits mostly activators | 330,000 tested, 1.3% active | AID 504466, 2011; note: % of control where 0% means no effect; nearly all actives have a fitted effect of over 60% in size
#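 Step 1: seed 2,000 HEK293T ELG1-luciferase cells per well. Step 2: add compound or DMSO, incubate 16 hr at 37 °C. Step 3: ONE-Glo, 30 min at room temperature, read luminescence.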
# Active calls of the source: *; ? = inconclusive; nt = not tested or not shown. Rows were chosen to be rich in hits. Some 9.2% of all compounds tested hit in one or more screens of this group. Calls come from the whole dose curve; as a rule, active = well fitted curve in the direction sought with a large enough effect; inconclusive = small, poorly fitted or top-dose-only effect, or another doubt; inactive = no such curve, though single readings can be large; an effect the other way counts as inactive or inconclusive. Potency is the fitted concentration of half-maximal effect.
SMILES,SMN2 splice enh,FLuc modulator,Rab9 promoter act,NPC1 promoter act,ELG1 DNA repair,ELG1 genotoxic
COc1ccccc1NC(=O)c1ccccc1NC(=O)c1ccccc1C(=O)O,nt,2%,-5%,-2%,8%,0%
O=C(Nc1ccc(-c2nc3ccccc3[nH]2)cc1)c1ccc2c(c1)OCO2,9%,nt,?,4%,?,11%
CCOC(=O)C1CCCN(C2=NC(=O)/C(=C/c3ccc(N(C)C)cc3)S2)C1 (stereo unspecified),nt,12µM*,5%,26%,7%,6%
COc1cccc(-c2nnc(-c3ccc(C(F)(F)F)cc3)o2)c1OC,18µM*,7.6µM*,?,26%,?,?
Cc1cccc(N(C(=O)CNC(=O)c2ccco2)C(C(=O)NC2CCCCC2)c2cccnc2)c1 (stereo unspecified),nt,1%,-3%,2%,4%,4%
Cc1n[nH]c(=S)n1/N=C/c1ccc(OCc2ccc(Cl)cc2Cl)cc1,?,?,10%,19%,?,13%
COc1c(Cl)cc(C(=O)Nc2ccccc2C(=O)O)cc1Cl,-3%,17µM*,18%,3%,?,2%
Cc1ccc(NC(=O)CN(C)C(=O)c2ccccn2)cc1,nt,0%,-1%,0%,4%,-1%
O=C(O)CCC(=O)N1CCN(c2ccc(C(=O)c3ccc(F)cc3)cc2)CC1,-14%,?,1%,-1%,-1%,-1%
CCOC(=O)c1c(NC(=O)c2ccncc2)sc(C)c1C,-2%,-11%,-3%,-11%,-4%,-5%
COc1cc(OC)cc(C(=O)Nc2nnc3n2CCS3)c1,nt,-3%,nt,nt,nt,nt
CCCc1cc(=O)oc2cc(C)c3c(C(C)(C)C)coc3c12,7%,-5%,nt,nt,nt,nt
CC(C)CC(=O)/C=C/n1c(=S)oc2ccccc21,-68%,0.95µM*,-46%,-32%,?,-16%
CCc1ccccc1NC(=O)CN(C)C(=O)Cn1cc(C(F)(F)F)cc(Cl)c1=O,21%,0%,-4%,-2%,4%,0%
O=C(COc1ccc(F)cc1)Nc1cccc(OCc2cc(=O)n3ccccc3n2)c1,nt,-5%,nt,nt,nt,nt
COc1ccc(N2CCN(C(=O)c3ccc(NC(=O)c4nsc5ccccc45)cc3)CC2)cc1,nt,6.7µM*,nt,nt,nt,nt
Nc1cc(Cl)nc(N/N=C/c2c(O)ccc3ccccc23)n1,?,2.7µM*,2.5µM*,?,?,?
Cc1ccc(CN(C)C(=O)CN2C(=O)NC3(CCCc4ccccc43)C2=O)c(C)c1 (stereo unspecified),nt,-3%,-9%,-9%,-17%,-3%
COC(=O)c1ccc(N/C=C/C(=O)c2ccccc2)cc1,nt,0.6µM*,0.5µM*,?,?,?
CCc1nn(CCCC(=O)NCc2cc(Br)ccc2OC)c(=O)c2cc3occc3n12,-5%,2%,-4%,2%,?,-4%
CCOC(=O)CSCC(=O)N1CCC(Cc2ccccc2)CC1,nt,-8%,0%,1%,-3%,-3%
O=C(O)c1cc(N2C(=O)CCC2=O)ccc1Cl,nt,-2%,-4%,1%,-1%,-2%
CN(C)C(CNC(=O)c1cc(-c2ccco2)nc2ccccc12)c1ccccc1 (stereo unspecified),nt,nt,nt,nt,?,10%
COC(=O)c1cc(S(=O)(=O)N2CCN(c3ccc(C(C)=O)cc3)CC2)c[nH]1,nt,1%,-5%,-7%,-4%,0%
O=C(NC1CCS(=O)(=O)C1)c1ccccc1Cl (stereo unspecified),nt,nt,nt,nt,?,7%
SMILES,SMN2 splice enh,FLuc modulator,Rab9 promoter act,NPC1 promoter act,ELG1 DNA repair,ELG1 genotoxic
Cc1ccc(-c2ccc(SCC(=O)NCC3CCCO3)nn2)cc1 (stereo unspecified),-1%,17µM*,18%,11%,11%,2%
O=C(c1ccc(N2CCOCC2)c([N+](=O)[O-])c1)N1CCN(Cc2ccccc2)CC1,nt,0%,4%,3%,?,-1%
O=C(CSc1nc2c([nH]c3ccccc32)c(=O)n1-c1ccccc1)Nc1ccc2c(c1)OCO2,nt,-9%,nt,nt,nt,nt
O=c1c2ccccc2cnn1-c1nc2ccccc2[nH]1,nt,0.17µM*,?,0.1µM*,?,-8%
COc1c(C)cc(Br)cc1C(=O)NC(=S)Nc1ccc(Cl)c(C(=O)O)c1,nt,24µM*,20%,15%,14%,10%
Clc1ccc(-c2cc(COc3ccccc3)on2)cc1,?,11µM*,?,15%,?,-16%
COC(=O)c1cc2c(=O)c3ccccc3oc2nc1C,nt,11µM*,?,2.2µM*,?,?
COc1ccc(CN2CCN(C(=O)Cn3nc(C(=O)O)c4ccccc4c3=O)CC2)cc1F,nt,1%,-2%,-5%,0%,-4%
NC(=O)c1nsc(C(=O)N(c2ccccc2F)C(C(=O)NCc2ccccc2)c2ccc(O)cc2)c1N (stereo unspecified),nt,1%,-9%,-4%,6.5µM*,-20%
COC(=O)Cc1ccc(NC(=S)Nc2ccc(N3CCOCC3)cc2)cc1,5%,-4%,-4%,0%,5%,0%
NC(=O)c1c(NC(=O)c2ccncc2)sc2c1CCCC2,-80%,11µM*,?,?,11%,5%
O=C(Nc1ccc(C(F)(F)F)cc1)c1cccnc1N1CCOCC1,1%,-2%,0%,-4%,-11%,0%
CC(=O)Nc1ccc(/C(C)=N/Nc2nc(Nc3ccccc3)nc(N3CCOCC3)n2)cc1,nt,17µM*,-3%,-1%,6.5µM*,-2%
Cc1ccc(-n2c(=O)c3c4c(sc3n(Cc3cccc(Cl)c3)c2=O)CCC4)cc1C,-5%,-1%,nt,nt,nt,nt
c1ccc(-n2cnc3cc(NCc4ccncc4)ccc32)cc1,-96%,24µM*,?,22%,?,1%
Cc1cc(/C=C2\SC(=S)N(Cc3ccco3)C2=O)c(C)n1-c1cccnc1,5%,4.8µM*,?,?,?,?
CC(C)(C)c1ccc(OCCSc2nc(-c3cccs3)nc3cc(=O)[nH]n23)cc1,nt,15µM*,nt,nt,nt,nt
